Results published in PubChem BioAssay.

Legend:
[1] = inhibitors of PAF-induced NFkB signaling in CF airway cells, dose response, cell-based, uHTS hits, panel, cytotoxicity readout (AID 624344); settings: CF bronchial epithelial cells, PAF-induced NFkB reporter inhibition, with PAF, run 1; at 79 µM (top of the series) unless noted
[2] = as above; settings: CF bronchial epithelial cells, PAF-induced NFkB reporter inhibition, with PAF, run 2; at 79 µM (top of the series) unless noted

| Structure (SMILES) | inhibition [1] [%] | inhibition [2] |
| --- | --- | --- |
| C[C@@H]1CC=C[C@H]2[C@H]1C(=O)N(Cc1ccccc1)[C@H]2c1ccc2ccccc2c1Br | 110 | 93.6% |
| C[C@H](CO)N1C[C@H](C)[C@@H](CN(C)C(=O)Nc2ccc3c(c2)OCO3)Oc2c(NC(=O)Nc3ccc(C(F)(F)F)cc3)cccc2C1=O | 113 | 105% |
| NS(=O)(=O)c1ccc(CCNC(=O)c2ccc(C#CC3(O)CCCCC3)cc2)cc1 | 105 | 102% |
| Cc1ccccc1S(=O)(=O)Cc1ccc(C(=O)N2CCN(c3cccc(C)c3C)CC2)o1 | 103 | 114% |
| CS(=O)(=O)c1ncc(Cl)c(C(=O)Nc2ccc(OC(F)F)cc2)n1 | 91.4 | 90.1% |
| COc1ccc(-c2cc(=O)oc3cc(O)ccc23)cc1 | 105 | 103% |
| CCOc1ccc(-n2c(C)c(C(C)=O)c3cc(OC(C)=O)ccc32)cc1 | 89 | 90% |
| O=C(c1cc([N+](=O)[O-])ccc1N1CCOCC1)N1CCN(c2ccccc2)CC1 | 116 | 79.6% |
| Cc1cccc(NS(=O)(=O)c2ccc(-c3cnc(C4CC4)o3)cc2)c1C | 105 | 107% |
| C=C1C(=O)O[C@H]2C[C@H]1[C@@H](OC(C)=O)C/C(C)=C/CC/C(C)=C\CC[C@]2(C)O | 107 | 97.5% |
| Nc1cc2c(cc1Br)-c1ccccc1C2=NO | 93.5 | 106% |
| C=Cc1ccc(CC2(C)C(=O)Nc3ccc(-c4cccnc4)cc32)cc1 (stereo unspecified) | 113 | 102% |
| CCOC(=O)Oc1c(OC)cc(C(=O)O[C@@H]2C[C@@H]3CN4CCc5c([nH]c6cc(OC)ccc56)[C@H]4C[C@@H]3[C@H](C(=O)OC)[C@H]2OC)cc1OC | 54.6 | 42.4% |
| COc1ccc2cc3c(N)nn(C(=O)Cc4ccccc4OC)c3nc2c1 | 106 | 100% |
| COc1ccc(-c2cc(C(F)(F)F)nc(S(=O)(=O)CCCC(=O)Nc3cccnc3Cl)n2)cc1OC | 99.5 | 99.1% |
| CCn1c(=O)c2c(cnn2C)c2ccccc21 | 117 | 103% |
| COc1cccc(-c2cnc3c(NC=O)cc(-c4ccc(OC)cc4OC)cn23)c1 | 98.2 | 86.1% |
| CCOC(=O)c1ccc(NC(=O)Nc2nncs2)cc1 | 83.2 | 111% |
| O=C(CCS(=O)(=O)c1ccccc1)N(CCCN1CCOCC1)c1nc2c(F)cccc2s1 | 97.5 | 95.9% |
| CCOC(=O)c1[nH]c(C)c(C(=O)N2CCc3ccccc32)c1C | 34.1 | 43.6% |
| COc1ccc(-n2ncc3c(N4CCN(Cc5ccccc5)CC4)ncnc32)cc1 | 113 | 102% |
| Cc1c(C(=O)OC2CCCC2)[nH]c2c1C(=O)CC(c1ccco1)C2 (stereo unspecified) | 29 | 115% |

| Structure (SMILES) | inhibition [1] [%] | inhibition [2] |
| --- | --- | --- |
| C=C1C(=O)O[C@@H]2[C@H]3O[C@]3(C)CC/C=C(\C)CC[C@@H]12 | 101 | 99.4% |
| CCOC(=O)C1=C(CC)Nc2ccccc2N=C1NC(=O)c1oc2ccccc2c1C | 111 | 91.5% |
| Cc1ncc(CO)c2c1Oc1nc(-c3ccccc3F)nc(SCC(=O)N(C)c3ccccc3)c1C2 | 105 | 102% |
| COc1ccc([C@]2(C(C)C)ON(c3ccccc3C(F)(F)F)C2=O)cc1 | 103 | 91.5% |
| O=C(Nc1ccncc1)c1c(Cl)cccc1Cl | 112 | 101% |
| Cc1nnc(Sc2nc3ccccc3o2)c2ccccc12 | 98.3 | 107% |
| COc1cccc2c(SCC(=O)N/N=C/c3ccccc3)cc(C)nc12 | 104 | 106% |
| CC1=C(C(=O)OCc2ccc3c(c2)OCO3)C(c2cccc([N+](=O)[O-])c2)NC(=O)N1 (stereo unspecified) | 79.1 | 92.2% [at 19.8 µM] |
| COc1cccc(N2CCN(c3c(C#N)c(C(F)(F)F)nn3C)CC2)c1 | 111 | 94.2% |
| C=C1C(=O)O[C@@]23[C@H]1CC[C@@H](C)[C@@H]2CC[C@@]1(C)O[C@@H]31 | 113 | 105% |
| COc1ccc(-n2c(C)cc3cc(OC(C)=O)ccc32)cc1 | 86.5 | 70.9% |
| O=C1OC(c2ccccc2)(c2cc(Br)ccc2O)c2ccccc21 (stereo unspecified) | 105 | 116% |
| COc1ccc(-c2cnc3c(NC=O)cc(-c4ccccc4OC)cn23)cc1OC | 93.5 | 102% |
| COc1ccc(COC(=O)C2=C(C)NC(=O)NC2c2ccc(F)cc2)cc1 (stereo unspecified) | 90.1 | 105% |
| O=C1N(c2ccccc2C(F)(F)F)O[C@@]1(c1ccccc1)C1CCCCC1 | 99.3 | 105% |
| Clc1ccccc1C1=Nn2c(nnc2-c2ccncc2)SC1 | 109 | 100% |
| c1ccc(-c2nc3nonc3nc2-c2ccccc2)cc1 | 102 | 109% |
| CN(C)CCCN(C(=O)CCOc1ccccc1)c1nc2ccc(F)cc2s1 | 101 | 105% |
| O=C(Nc1cccnc1)c1sc2cccc(F)c2c1Cl | 76.8 | 92.7% |
| COc1cccc(-c2ccc3ncnc(NCc4cccs4)c3c2)c1 | 117 | 99.9% |
| O=[N+]([O-])c1ccc(O)c(C2CCCCC2)c1 | 117 | 103% |
